{"source": "PubChem BioAssay AID1159580", "about": "(chemical genetic matrix, 2015)", "test": "chemical genetic growth profiling, strain panel (AID 1159580);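 note: tested at 20 µM; growth read once vehicle control cultures reached saturation at 30 °C; 1 = growth at the plate median or of vehicle wells; lower values mean less growth of the strain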", "conditions": "growth OD", "note": "In all, about 5,500 compounds went through this assay and about 2,000 (36%) were called active. About 18% were inconclusive and are not listed. This is one part of the list. Values without a mark were called inactive. Cut-off read from the data, not from the text of the source: active = normalized growth mostly below about 0.91 (no sharp cut-off); inconclusive = no clear call, values can overlap the other calls; inactive = mostly above about 0.92.", "data": [{"smiles": "CC(=O)O.CC(=O)O.[Cd]", "values": [{"measurement": "normalized growth", "setting": "S. cerevisiae deletion strains, locus YJR043C, strain POL32, active compounds read low", "value": "0.298 (active)"}, {"measurement": "normalized growth", "setting": "S. cerevisiae deletion strains, locus YJR075W, strain HOC1, active compounds read low", "value": "0.202 (active)"}, {"measurement": "normalized growth", "setting": "S. cerevisiae deletion strains, locus YKL009W, strain mrt4, active compounds read low", "value": "0.639 (active)"}, {"measurement": "normalized growth", "setting": "S. cerevisiae deletion strains, locus YKL068W, active compounds read low", "value": "0.651 (active)"}, {"measurement": "normalized growth", "setting": "S. cerevisiae deletion strains, locus YKL085W, strain MDH1 (second series), active compounds read low", "value": "0.372 (active)"}, {"measurement": "normalized growth", "setting": "S. cerevisiae deletion strains, locus YKL085W, strain MDH1, active compounds read low", "value": "0.372 (active)"}, {"measurement": "normalized growth", "setting": "S. cerevisiae deletion strains, locus YKL160W, strain elf1, active compounds read low", "value": "0.533 (active)"}, {"measurement": "normalized growth", "setting": "S. cerevisiae deletion strains, locus YKL190W, strain CNB1, active compounds read low", "value": "0.125 (active)"}, {"measurement": "normalized growth", "setting": "S. cerevisiae deletion strains, locus YKR001C, strain vps1, active compounds read low", "value": "0.12 (active)"}, {"measurement": "normalized growth", "setting": "S. cerevisiae deletion strains, locus YKR026C, strain gcn3, active compounds read low", "value": "0.82 (active)"}, {"measurement": "normalized growth", "setting": "S. cerevisiae deletion strains, locus YKR091W, strain srl3, active compounds read low", "value": "0.793 (active)"}, {"measurement": "normalized growth", "setting": "S. cerevisiae deletion strains, locus YLL001W, strain dnm1, active compounds read low", "value": "0.68 (active)"}, {"measurement": "normalized growth", "setting": "S. cerevisiae deletion strains, locus YLL026W, active compounds read low", "value": "0.603 (active)"}, {"measurement": "normalized growth", "setting": "S. cerevisiae deletion strains, locus YLL041C, strain sdh2, active compounds read low", "value": "0.785 (active)"}, {"measurement": "normalized growth", "setting": "S. cerevisiae deletion strains, locus YLR027C, strain aat2, active compounds read low", "value": "0.664 (active)"}, {"measurement": "normalized growth", "setting": "S. cerevisiae deletion strains, locus YLR039C, strain RIC1, active compounds read low", "value": "0.166 (active)"}, {"measurement": "normalized growth", "setting": "S. cerevisiae deletion strains, locus YLR058C, strain SHM2, active compounds read low", "value": "0.154 (active)"}, {"measurement": "normalized growth", "setting": "S. cerevisiae deletion strains, locus YLR102C, strain apc9, active compounds read low", "value": "0.464 (active)"}, {"measurement": "normalized growth", "setting": "S. cerevisiae deletion strains, locus YLR221C, strain rsa3, active compounds read low", "value": "0.669 (active)"}, {"measurement": "normalized growth", "setting": "S. cerevisiae deletion strains, locus YLR258W, strain gsy2, active compounds read low", "value": "0.698 (active)"}, {"measurement": "normalized growth", "setting": "S. cerevisiae deletion strains, locus YLR262C, strain YPT6 (second series), active compounds read low", "value": "0.403 (active)"}, {"measurement": "normalized growth", "setting": "S. cerevisiae deletion strains, locus YLR262C, strain YPT6, active compounds read low", "value": "0.133 (active)"}, {"measurement": "normalized growth", "setting": "S. cerevisiae deletion strains, locus YLR268W, strain sec22, active compounds read low", "value": "0.158 (active)"}, {"measurement": "normalized growth", "setting": "S. cerevisiae deletion strains, locus YLR320W, strain mms22, active compounds read low", "value": "0.696 (active)"}, {"measurement": "normalized growth", "setting": "S. cerevisiae deletion strains, locus YLR330W, strain CHS5, active compounds read low", "value": "0.811 (active)"}, {"measurement": "normalized growth", "setting": "S. cerevisiae deletion strains, locus YLR342W, strain FKS1 (second series), active compounds read low", "value": "0.311 (active)"}, {"measurement": "normalized growth", "setting": "S. cerevisiae deletion strains, locus YLR342W, strain FKS1, active compounds read low", "value": "0.862 (active)"}, {"measurement": "normalized growth", "setting": "S. cerevisiae deletion strains, locus YLR357W, strain rsc2, active compounds read low", "value": "0.522 (active)"}, {"measurement": "normalized growth", "setting": "S. cerevisiae deletion strains, locus YLR370C, strain arc18, active compounds read low", "value": "0.313 (active)"}, {"measurement": "normalized growth", "setting": "S. cerevisiae deletion strains, locus YLR371W, strain rom2, active compounds read low", "value": "0.188 (active)"}, {"measurement": "normalized growth", "setting": "S. cerevisiae deletion strains, locus YLR384C, strain iki3, active compounds read low", "value": "0.804 (active)"}, {"measurement": "normalized growth", "setting": "S. cerevisiae deletion strains, locus YLR418C, strain cdc73, active compounds read low", "value": "0.175 (active)"}, {"measurement": "normalized growth", "setting": "S. cerevisiae deletion strains, locus YML016C, strain PPZ1, active compounds read low", "value": "0.224 (active)"}, {"measurement": "normalized growth", "setting": "S. cerevisiae deletion strains, locus YML032C, strain rad52, active compounds read low", "value": "0.313 (active)"}, {"measurement": "normalized growth", "setting": "S. cerevisiae deletion strains, locus YML120C, strain ndi1, active compounds read low", "value": "0.695 (active)"}, {"measurement": "normalized growth", "setting": "S. cerevisiae deletion strains, locus YML124C, strain tub3, active compounds read low", "value": "0.304 (active)"}, {"measurement": "normalized growth", "setting": "S. cerevisiae deletion strains, locus YMR058W, strain fet3, active compounds read low", "value": "0.0708 (active)"}, {"measurement": "normalized growth", "setting": "S. cerevisiae deletion strains, locus YMR078C, strain ctf18, active compounds read low", "value": "0.462 (active)"}, {"measurement": "normalized growth", "setting": "S. cerevisiae deletion strains, locus YMR125W, strain sto1, active compounds read low", "value": "0.87 (active)"}, {"measurement": "normalized growth", "setting": "S. cerevisiae deletion strains, locus YMR129W, active compounds read low", "value": "0.802 (active)"}, {"measurement": "normalized growth", "setting": "S. cerevisiae deletion strains, locus YMR205C, strain PFK2, active compounds read low", "value": "0.675 (active)"}, {"measurement": "normalized growth", "setting": "S. cerevisiae deletion strains, locus YMR223W, strain ubp8, active compounds read low", "value": "0.271 (active)"}, {"measurement": "normalized growth", "setting": "S. cerevisiae deletion strains, locus YMR231W, strain pep5, active compounds read low", "value": "0.179 (active)"}, {"measurement": "normalized growth", "setting": "S. cerevisiae deletion strains, locus YMR263W, strain SAP30, active compounds read low", "value": "0.221 (active)"}, {"measurement": "normalized growth", "setting": "S. cerevisiae deletion strains, locus YMR307W, strain GAS1, active compounds read low", "value": "0.172 (active)"}, {"measurement": "normalized growth", "setting": "S. cerevisiae deletion strains, locus YNL067W, strain RPL9B, active compounds read low", "value": "0.289 (active)"}, {"measurement": "normalized growth", "setting": "S. cerevisiae deletion strains, locus YNL071W, strain lat1, active compounds read low", "value": "0.757 (active)"}, {"measurement": "normalized growth", "setting": "S. cerevisiae deletion strains, locus YNL128W, strain TEP1, active compounds read low", "value": "0.234 (active)"}, {"measurement": "normalized growth", "setting": "S. cerevisiae deletion strains, locus YNL153C, strain GIM3, active compounds read low", "value": "0.468 (active)"}, {"measurement": "normalized growth", "setting": "S. cerevisiae deletion strains, locus YNL209W, strain ssb2, active compounds read low", "value": "0.583 (active)"}, {"measurement": "normalized growth", "setting": "S. cerevisiae deletion strains, locus YNL233W, strain BNI4, active compounds read low", "value": "0.394 (active)"}, {"measurement": "normalized growth", "setting": "S. cerevisiae deletion strains, locus YNL248C, strain rpa49, active compounds read low", "value": "0.765 (active)"}, {"measurement": "normalized growth", "setting": "S. cerevisiae deletion strains, locus YNL250W, strain rad50, active compounds read low", "value": "0.269 (active)"}, {"measurement": "normalized growth", "setting": "S. cerevisiae deletion strains, locus YNL271C, strain bni1, active compounds read low", "value": "0.3 (active)"}, {"measurement": "normalized growth", "setting": "S. cerevisiae deletion strains, locus YNL298W, strain CLA4, active compounds read low", "value": "0.345 (active)"}, {"measurement": "normalized growth", "setting": "S. cerevisiae deletion strains, locus YNL307C, strain MCK1, active compounds read low", "value": "0.124 (active)"}, {"measurement": "normalized growth", "setting": "S. cerevisiae deletion strains, locus YNL322C, strain KRE1 (second series), active compounds read low", "value": "0.547 (active)"}, {"measurement": "normalized growth", "setting": "S. cerevisiae deletion strains, locus YNL322C, strain KRE1, active compounds read low", "value": "0.139 (active)"}, {"measurement": "normalized growth", "setting": "S. cerevisiae deletion strains, locus YNR049C, strain mso1, active compounds read low", "value": "0.819 (active)"}, {"measurement": "normalized growth", "setting": "S. cerevisiae deletion strains, locus YNR052C, strain pop2, active compounds read low", "value": "0.164 (active)"}, {"measurement": "normalized growth", "setting": "S. cerevisiae deletion strains, locus YOL006C, strain TOP1, active compounds read low", "value": "0.153 (active)"}, {"measurement": "normalized growth", "setting": "S. cerevisiae deletion strains, locus YOL012C, strain htz1", "value": 0.261}, {"measurement": "normalized growth", "setting": "S. cerevisiae deletion strains, locus YOL147C, strain pex11, active compounds read low", "value": "0.32 (active)"}, {"measurement": "normalized growth", "setting": "S. cerevisiae deletion strains, locus YOR001W, strain rrp6, active compounds read low", "value": "0.752 (active)"}, {"measurement": "normalized growth", "setting": "S. cerevisiae deletion strains, locus YOR061W, strain CKA2, active compounds read low", "value": "0.269 (active)"}, {"measurement": "normalized growth", "setting": "S. cerevisiae deletion strains, locus YOR069W, strain VPS5, active compounds read low", "value": "0.222 (active)"}, {"measurement": "normalized growth", "setting": "S. cerevisiae deletion strains, locus YOR070C, strain gyp1, active compounds read low", "value": "0.669 (active)"}, {"measurement": "normalized growth", "setting": "S. cerevisiae deletion strains, locus YOR080W, strain dia2, active compounds read low", "value": "0.851 (active)"}, {"measurement": "normalized growth", "setting": "S. cerevisiae deletion strains, locus YOR083W, strain WHI5, active compounds read low", "value": "0.59 (active)"}, {"measurement": "normalized growth", "setting": "S. cerevisiae deletion strains, locus YOR106W, strain vam3, active compounds read low", "value": "0.408 (active)"}, {"measurement": "normalized growth", "setting": "S. cerevisiae deletion strains, locus YOR136W, strain idh2, active compounds read low", "value": "0.263 (active)"}, {"measurement": "normalized growth", "setting": "S. cerevisiae deletion strains, locus YOR144C, strain elg1, active compounds read low", "value": "0.461 (active)"}, {"measurement": "normalized growth", "setting": "S. cerevisiae deletion strains, locus YOR184W, strain ser1, active compounds read low", "value": "0.25 (active)"}, {"measurement": "normalized growth", "setting": "S. cerevisiae deletion strains, locus YOR265W, strain rbl2, active compounds read low", "value": "0.769 (active)"}, {"measurement": "normalized growth", "setting": "S. cerevisiae deletion strains, locus YOR270C, strain vph1, active compounds read low", "value": "0.405 (active)"}, {"measurement": "normalized growth", "setting": "S. cerevisiae deletion strains, locus YOR290C, strain snf2, active compounds read low", "value": 0.927}, {"measurement": "normalized growth", "setting": "S. cerevisiae deletion strains, locus YOR316C, strain cot1, active compounds read low", "value": "0.356 (active)"}, {"measurement": "normalized growth", "setting": "S. cerevisiae deletion strains, locus YPL051W, strain arl3, active compounds read low", "value": "0.207 (active)"}, {"measurement": "normalized growth", "setting": "S. cerevisiae deletion strains, locus YPL055C, strain LGE1, active compounds read low", "value": "0.169 (active)"}, {"measurement": "normalized growth", "setting": "S. cerevisiae deletion strains, locus YPL078C, strain atp4, active compounds read low", "value": "0.707 (active)"}, {"measurement": "normalized growth", "setting": "S. cerevisiae deletion strains, locus YPL106C, strain sse1, active compounds read low", "value": 1.01}, {"measurement": "normalized growth", "setting": "S. cerevisiae deletion strains, locus YPL240C, strain hsp82, active compounds read low", "value": "0.731 (active)"}, {"measurement": "normalized growth", "setting": "S. cerevisiae deletion strains, locus YPL241C, strain CIN2, active compounds read low", "value": "0.271 (active)"}, {"measurement": "normalized growth", "setting": "S. cerevisiae deletion strains, locus YPR119W, strain clb2, active compounds read low", "value": "0.433 (active)"}, {"measurement": "normalized growth", "setting": "S. cerevisiae deletion strains, locus YPR141C, strain kar3, active compounds read low", "value": "0.418 (active)"}, {"measurement": "normalized growth", "setting": "S. cerevisiae deletion strains, locus YPR163C, strain tif3, active compounds read low", "value": "0.441 (active)"}, {"measurement": "normalized growth", "setting": "S. cerevisiae deletion strains, locus YPR167C, strain met16, active compounds read low", "value": "0.387 (active)"}, {"measurement": "normalized growth", "setting": "S. cerevisiae deletion strains, strain wtn01, active compounds read low", "value": "0.254 (active)"}, {"measurement": "normalized growth", "setting": "S. cerevisiae strains, strain wild type, active compounds read low", "value": "0.13 (active)"}]}]}
